The nature of assay [1]: NCI Yeast Anticancer Drug Screen. Data for the rad50 strain (AID 155).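 Further: 0% = growth of vehicle-only cultures of the same strain.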 The following applies: S. cerevisiae rad50 strain growth inhibition; at 50.0 µM; active compounds read high. A digest of the protocol:
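DNA repair mutant yeast, compound exposure, growth read-out; inhibition is taken relative to vehicle.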

A short description of assay [2]: NCI Yeast Anticancer Drug Screen. Data for the mec2-1 strain (AID 157). Particulars: S. cerevisiae mec2-1 strain, at 50.0 µM, active compounds read high. An outline of the steps: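 Cells of the genetically defined mec2-1 yeast strain are incubated with test compound. Inhibition of growth is calculated against vehicle-treated controls.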
Assay [3] in a line: NCI Yeast Anticancer Drug Screen. Data for the sgs1 mgt1 strain (AID 161).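 Further: 0% = growth of cultures given vehicle only.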 The following applies: S. cerevisiae sgs1 mgt1 strain, at 50.0 µM, active compounds read high. A digest of the protocol:
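Read-out: growth inhibition vs vehicle controls. Cells: mutant yeast strain deficient in DNA damage repair.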

A short description of assay [4]: NCI Yeast Anticancer Drug Screen. Data for the cln2 rad14 strain (AID 165).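 Further: 0% = growth equal to vehicle treated cultures.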 The following applies: S. cerevisiae cln2 rad14 strain, at 50.0 µM, active compounds read high. An outline of the steps: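 The screen exposed genetically defined yeast (cln2 rad14) to test compounds and scored growth inhibition relative to vehicle-treated controls.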
Assay [5] in a line: NCI Yeast Anticancer Drug Screen. Data for the bub3 strain (AID 167). The following applies: S. cerevisiae bub3 mutant strain, at 50.0 µM, active compounds read high. A digest of the protocol: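 In this screen, a yeast mutant lacking normal mitotic checkpoint function is challenged with compound. Relative growth versus vehicle gives the inhibition value.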
Assay [6] is described as follows: NCI Yeast Anticancer Drug Screen. Data for the mlh1 rad18 strain (AID 175). Particulars: S. cerevisiae mlh1 rad18 strain growth inhibition; at 50.0 µM; active compounds read high. A digest of the protocol:
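Compound-treated yeast growth, normalised to vehicle controls. Strain bears defined DNA repair mutations.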

The results in this text go back to PubChem BioAssay (NCI).

The structures appear in SMILES notation. About 79,000 compounds went through this panel and 15% of them were active in at least one assay; those are over-represented in the sample as a whole. Values without a mark were called inactive. The source made the active and inactive calls. No stated cut-off is given here; in the data, active means growth inhibition above about 70%; inactive means the rest.

`COc1ccc(-c2c(C(C)=O)c(-c3ccccc3)n(C3OC(CO)C(O)C(O)C3O)c(=S)c2C#N)cc1` (stereo unspecified): the growth inhibition in assay [1] is -17.7%; in assay [2], -3.7%; in assay [3], 6.6%; in assay [4], 3.95%; in assay [5], 1.3%; in assay [6] it was 6.2%.

Take `N#CC1(N=Cc2ccc3c(c2)OCO3)c2ccccc2-c2ccccc21`: the growth inhibition was 15.2% in assay [1]; 6.85% in assay [2]; 5.8% in assay [3]; -9.35% in assay [4]; 8.55% in assay [5]; 4.95% in assay [6].

Consider `c1ccc(C2(c3ccccc3)CCc3ccccc3O2)cc1`, for which the growth inhibition in assay [1] is 27.5%; in assay [2], 15.6%; in assay [3] it was 4.7%; in assay [4], -40.5%; in assay [5], -9.6%; in assay [6], 31.9%.

Regarding `O=C(/C=C(\C(=O)c1cccs1)c1cccs1)c1ccc(C(=O)/C=C(\C(=O)c2cccs2)c2cccs2)cc1`, the growth inhibition is 3.6% in assay [1]; -23.9% in assay [2]; 19% in assay [3]; -25.1% in assay [4]; -15.6% in assay [5]; -5.85% in assay [6].

Regarding `CCn1c(=O)c2c3ccc(OC(C)=O)cc3[nH]c2c2ccc(OC(C)=O)cc21`, the growth inhibition in assay [1] is -17.9%; in assay [2], -30.5%; in assay [3], -10.9%; in assay [4], 9.35%; in assay [5], 4%; in assay [6], -21.6%.

In the case of `O=Cc1ccc(F)cc1[N+](=O)[O-]`, the growth inhibition in assay [1] was 1.1%; in assay [2], 3.65%; in assay [3], -15.8%; in assay [4], 1.1%; in assay [5] it was -2.25%; in assay [6], -17.2%.

As for `O=C1c2ccccc2C(=O)N1CNc1ccccc1Cl`, the growth inhibition was 27.8% in assay [1]; 8.95% in assay [2]; 23.2% in assay [3]; 18.2% in assay [4]; 18.2% in assay [5]; 17.3% in assay [6].

On to `CN1CCC/C1=N\c1ncn[nH]1`, for which the growth inhibition in assay [1] is 3.3%; in assay [2] it was -21.1%; in assay [3], -4.45%; in assay [4], -65.3%; in assay [5], -8.5%; in assay [6], -2.85%.

For `C/C(=N/O)C1c2ccccc2Cc2ccccc21`, the growth inhibition is -11.5% in assay [1]; -11.8% in assay [2]; -24.4% in assay [3]; -12.8% in assay [4]; -1.8% in assay [5]; -22.5% in assay [6].

With `Clc1ccc2noc(-c3ccccc3)c2c1`, the growth inhibition in assay [1] was 22.6%; in assay [2], 3.05%; in assay [3], 4%; in assay [4] it was 0.85%; in assay [5], 0.7%; in assay [6], 23.6%.

With `COc1cc(OC)c(N=Nc2c(C)nc(N)nc2-c2ccccc2)cc1Cl`, the growth inhibition is 44.6% in assay [1]; 5.45% in assay [2]; 19.2% in assay [3]; 20.3% in assay [4]; 4.6% in assay [5]; 23.9% in assay [6].

`CCCc1c(O)c2ccccc2[nH]c1=O`: the growth inhibition in assay [1] is 11.3%; in assay [2], 11.7%; in assay [3], -37.8%; in assay [4] it was 14.7%; in assay [5], 15.8%; in assay [6], -8.3%.

With `Nc1nnc(/C=C/c2ccc(Cl)cc2)o1`, the growth inhibition is -26.5% in assay [1]; -8.15% in assay [2]; -14.9% in assay [3]; 2.9% in assay [4]; -18.6% in assay [5]; -11.3% in assay [6].

`CCN(CCNc1cc(OC)cc2cccnc12)c1ccccc1`: the growth inhibition in assay [1] is 59.9%; in assay [2], 20.7%; in assay [3], 48.4%; in assay [4], 23.2%; in assay [5], 47%; in assay [6], 68.2%.

For the molecule `CC(C)(CCl)c1ccccc1`, the growth inhibition in assay [1] was -10.6%; in assay [2] it was -3.1%; in assay [3], -6.3%; in assay [4], 0.75%; in assay [5] it was 4%; in assay [6], -0.55%.

With `CCCCCCCCC(=O)c1c(OC)oc(/C=N/NC(N)=S)cc1=O`, the growth inhibition was 83.5% (active) in assay [1]; 77.1% (active) in assay [2]; 79% (active) in assay [3]; 9.55% in assay [4]; 86.2% (active) in assay [5]; 71.8% (active) in assay [6].

For `O=[N+]([O-])c1ccc(NC(=S)Nc2ccc([N+](=O)[O-])cc2)cc1`, the growth inhibition in assay [1] was 5.05%; in assay [2] it was -17.6%; in assay [3], -1.1%; in assay [4], -25.8%; in assay [5], 5.7%; in assay [6] it was 2.75%.

Turning to `COc1cccc2c1C(CO)N1C(C#N)C3CC(C(=O)O)C(C1C2)N3C` (stereo unspecified), the growth inhibition in assay [1] was 0.25%; in assay [2], -5.9%; in assay [3] it was -28.3%; in assay [4], 3.4%; in assay [5] it was 8%; in assay [6], -2.45%.

As to `CCCC(=O)NC(Nc1ccc(S(=O)(=O)Nc2ccc(OC)nn2)cc1)(C(F)(F)F)C(F)(F)F`, the growth inhibition was 1.55% in assay [1]; -19.1% in assay [2]; -0.6% in assay [3]; 0.35% in assay [4]; -16.8% in assay [5]; -9.25% in assay [6].

`NCCCNCCS`: the growth inhibition in assay [1] is 19.6%; in assay [2], 1.5%; in assay [3], 22.6%; in assay [4], 18.3%; in assay [5], 2.5%; in assay [6] it was 17.1%.

Regarding `Cc1cc(C)nc(NS(=O)(=O)c2ccc(NC(=O)c3cccc4c(Nc5ccc(S(=O)(=O)N=C(N)N)cc5)c5ccccc5nc34)cc2)n1`, the growth inhibition is 0.75% in assay [1]; 14.7% in assay [2]; -10.5% in assay [3]; 37.5% in assay [4]; 26.1% in assay [5]; 15.9% in assay [6].
